Most compounds without a hit are left out; they make up all but 10% or so of the library.
PTEN del growth: growth suppressors of cells with PTEN tumor suppressor deletion; HCT116 PTEN-null viability, CellTiter-Glo, 60 h; stronger effect = lower value; viability, % at 10 µM; actives 1.2% (n = 140,000); AID 827;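 active = viability at or below a set limit, 4 SD under the median of all tested compounds, cut at about 3.7% in these data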;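 note: PTEN knockout HCT116 line with beta catenin targeted HCT116 as companion control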
ROMK mod: human ROMK K+ channel modulation, primary screen; P48048; Tet-inducible ROMK, thallium flux fluorescence; actives lie on both sides; B-score at 10 µM; actives 2% (n = 130,000); AID 1918;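 active = signal ratio slope over the read window, or its plate-corrected B-score, at least 3 SD from the plate mean, either direction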;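 note: B-score of the F/F0 ratio slope over 7 to 12 s after thallium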
Target sequence (P48048 whole entry, looked up): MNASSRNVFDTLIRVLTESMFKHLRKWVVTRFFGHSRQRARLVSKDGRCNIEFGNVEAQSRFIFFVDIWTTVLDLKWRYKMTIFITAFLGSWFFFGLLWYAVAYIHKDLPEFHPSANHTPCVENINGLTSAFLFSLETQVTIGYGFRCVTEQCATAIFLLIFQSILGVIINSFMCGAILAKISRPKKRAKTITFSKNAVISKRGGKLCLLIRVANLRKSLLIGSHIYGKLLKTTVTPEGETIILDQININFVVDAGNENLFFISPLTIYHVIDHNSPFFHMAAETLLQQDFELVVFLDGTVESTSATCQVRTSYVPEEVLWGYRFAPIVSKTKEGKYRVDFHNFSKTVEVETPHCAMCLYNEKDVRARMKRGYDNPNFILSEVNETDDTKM
Lmaj promast: inhibitors of Leishmania major promastigote growth; AID 1063; inhibition, % at 10 µM; actives 9% (n = 200,000); Leishmania major promastigotes, resazurin fluorescence viability; in the data active = inhibition above about 50%;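 note: promastigotes grown with compound for 44 hours at 28 °C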
HCT116 bCat-KO: beta-catenin-lacking colon tumor cell growth suppression | HCT116 beta-catenin knockout viability, CellTiter-Glo, 60 h; stronger effect = lower value | viability, % at 10 µM | actives 1.5% (n = 140,000) | AID 818;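 active = viability at or under a set limit, the compound median less 4 SD, cut at about 6% in these data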;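 note: 0% = Hyamine 1622 control at 20 µM and 100% = untreated cell control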
p97 inhibitor: blocks human p97 ATPase activity; P55072; recombinant p97 ATPase, Kinase-Glo ATP luminescence, 3 h; inhibition, % at 8 µM; actives 0.42% (n = 220,000); AID 1481; in the data active = inhibition above about 15%;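 note: 0% = DMSO vehicle and 100% = wells lacking enzyme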
INS promoter inh: TRM-6 insulin promoter activity inhibition. TRM-6 cells (human fetal islet line), insulin promoter-eGFP reporter, imaging; reporter expression induced with tamoxifen. inhibition, % at 2 µM. actives 0.9% (n = 130,000);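 active = inhibition above the mean plus 3 SD, with well images judged a real hit on visual review, cut at about 60% in these data, passing the limit was not always enough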
* hit, by the source's call; x = no result shown.

SMILES | PTEN del growth | ROMK mod | Lmaj promast | HCT116 bCat-KO | p97 inhibitor | INS promoter inh
C=CCC(C)(NCc1ccccc1)c1ccc(C)cc1 (stereo unspecified) | 83.7 | -0.456 | 68.8* | 69.6 | 0.3 | 3.9
O=C(NCCC1=CCCCC1)C(=O)NCC1OCCCN1S(=O)(=O)c1ccccc1 (stereo unspecified) | 89.0 | -0.329 | 95.7* | 93.3 | 1.9 | 7.1
CCOc1cccc(C2C(C#N)=C(N)Oc3cc(C)oc(=O)c32)c1OCC (stereo unspecified) | 100.3 | -0.136 | 8.7 | 96.0 | 2.0 | 81.8*
CCOC(=O)C1CCN(Cc2cccc(OC)c2)CC1 | 96.2 | x | 89.7* | 102.2 | -2.9 | 10.7
Cc1c(-c2cccc(Cl)c2)nc2ccccc2c1C(=O)OCC(=O)Nc1ccc2c(c1)OCO2 | 57.2 | x | 58.0* | 59.7 | 1.8 | 46.7
CCn1c(SCc2nnc(-c3ccccc3)o2)nnc1-c1ccc(S(=O)(=O)N2CCCC2)cc1 | 87.1 | -0.793 | 98.6* | 88.6 | -3.1 | -33.3
CCCCOc1ccccc1C1C(C(=O)OC)=CN(CC)C=C1C(=O)OC | 73.1 | 0.726 | 60.9* | 81.3 | -9.9 | 52.8
COc1cc(CNCc2ccccn2)ccc1OCc1cccc(Cl)c1 | 52.1 | x | 98.8* | 43.3 | -0.6 | -25.0
C=CCNC(=O)/C(=C/c1cccc([N+](=O)[O-])c1)NC(=O)c1ccco1 | x | 0.233 | -6.6 | x | 3.1 | x
N#Cc1cc([N+](=O)[O-])c(-n2nnc3ccccc32)c([N+](=O)[O-])c1 | 96.8 | x | -2.7 | 102.5 | -2.6 | x
COc1cc(NS(=O)(=O)c2ccc(Br)s2)cc(OC)c1 | 92.6 | x | 7.2 | 90.1 | 3.0 | -257.1
CNC(=O)c1ccc(N(Cc2ccccc2C)S(C)(=O)=O)cc1 | 92.3 | x | -6.0 | 89.5 | 3.6 | 14.3
C1CCN(Cc2nnnn2CC2CCCO2)CC1 (stereo unspecified) | x | -0.0377 | -2.9 | x | -1.3 | -23.1
COc1cc(CNC(C)(C)CO)cc(Br)c1OCc1ccccc1 | x | -0.732 | 79.7* | x | -6.4 | x
CC1CCCCC1NC(=O)/C(C#N)=C/c1ccc(OCC(N)=O)cc1 (stereo unspecified) | 83.9 | x | 64.4* | 85.3 | 4.0 | x
COc1ccc(N2C3=C(CC4=C2CCCC4=O)C(=O)CCC3)cc1 | 82.9 | -0.134 | 25.5 | 94.8 | 5.2 | 18.4
COc1ccc(-c2nnc(N)s2)cc1 | 91.0 | x | -7.8 | 86.3 | 5.1 | 75.0*
COC(=O)c1csc2c(C(F)(F)F)cc(N3CCN(C(=O)Nc4ccccc4)CC3)nc12 | x | -0.0887 | x | x | 1.0 | x
Clc1ccc(OCc2nc(-c3ccccn3)no2)c(Br)c1 | 94.3 | x | -8.7 | 94.0 | -3.7 | x
C=CCOCCN(CC)CC | x | x | x | x | -4.3 | x
CC(=O)c1nnn(-c2nc(N)nc(N(c3ccccc3)c3ccccc3)n2)c1C | 81.0 | x | 91.7* | 82.8 | 4.9 | 0.0
COc1cc(/C=N/NC(=O)c2cc(-c3cccn3C)n[nH]2)cc(OC)c1OC | 59.9 | 1.16 | -4.0 | 75.2 | -0.8 | x
C=CCNC(=O)COc1cc(C)cc(C)c1C | x | 0.0177 | -4.5 | x | 2.0 | x
Cc1ccc(N(Cc2ccccc2F)S(C)(=O)=O)cc1C | 96.9 | 0.688 | 19.5 | 94.0 | -1.4 | 43.3
COc1ccc(S(=O)(=O)N(CC(=O)N2CCN(c3ccccc3OC)CC2)c2ccccc2)cc1 | 67.2 | -1.08 | 90.8* | 72.2 | -7.4 | 13.0
SMILES | PTEN del growth | ROMK mod | Lmaj promast | HCT116 bCat-KO | p97 inhibitor | INS promoter inh
C=CCN(C(=O)CSc1nc2c(sc3ccccc32)c(=O)n1CCN(CC)CC)c1ccccc1 | x | 1.69 | 31.9 | x | -1.5 | x
COc1ccc(/C=N/NC(=O)c2cc(C34CC5CC(CC(C5)C3)C4)[nH]n2)cc1OC | 109.4 | x | 26.7 | 97.2 | 3.9 | x
CC(Oc1ccc(Cl)cc1Cl)c1nc(-c2ccc(NC(=O)c3ccccn3)cc2)no1 (stereo unspecified) | 53.2 | x | -0.2 | 54.9 | -1.7 | -23.3
Nc1nnnn1/N=C/c1cc(Cl)cc(Cl)c1OCc1ccc(Cl)cc1Cl | 4.2 | -0.465 | -0.9 | 3.2* | 4.5 | -30.6
O=C(NCCCN1CCOCC1)C(=O)N/N=C/c1c2ccccc2cc2ccccc12 | 2.2* | -1.24 | -2.6 | 1.6* | -2.3 | 12.0
CCC(C)Sc1nc2c(c(=O)[nH]c(=O)n2C)n1CCc1ccccc1 (stereo unspecified) | 89.0 | x | 14.2 | 92.6 | 0.1 | 42.9
COc1ccc(C(=O)NC(=S)Nc2ccc(N3CCOCC3)c(Cl)c2)cc1[N+](=O)[O-] | 84.8 | 0.42 | 100.0* | 79.0 | 6.5 | 14.8
CCOc1ccc(/C=N/n2c(SC)nnc2-c2ccccc2)cc1OCC | 87.1 | x | 5.7 | 85.3 | -4.2 | 23.3
CC(=O)Nc1ccc(/C(C)=N/Nc2nc(Nc3cccc4ccccc34)nc(N3CCOCC3)n2)cc1 | 30.6 | -0.102 | 57.9* | 36.2 | 2.6 | -42.9
COc1ccc(C(=O)N/C(=C\c2ccc3c(c2)OCO3)C(=O)Nc2ccc(C(=O)O)cc2)cc1 | x | 0.396 | -7.2 | x | 1.9 | 18.8
COc1cccc(CNCCO)c1OCc1ccccc1Cl | 101.4 | -0.00256 | 15.8 | 83.8 | 0.5 | x
CCOC(=O)CNC(=O)COc1ccc(Cl)cc1Br | 101.2 | x | -5.6 | 94.7 | 3.0 | 11.1
COc1cc2c(cc1OC)CN(C(=S)NC(=O)c1ccccc1)CC2 | x | x | 0.4 | x | -0.8 | 21.4
CC1CCN(c2nc3c(c(=O)[nH]c(=O)n3C)n2CC(C)CSc2nnnn2-c2ccccc2)CC1 (stereo unspecified) | 85.6 | -1.72 | 97.7* | 78.0 | -1.1 | 25.0
COc1ccc(/C(O)=C2/C(=O)C(=O)N(c3ncccn3)C2c2ccc(C(C)(C)C)cc2)cc1 (stereo unspecified) | x | 0.69 | -7.0 | x | 1.1 | -21.4
COCCN(Cc1ccccc1)C(=O)c1c(C)nn(-c2ccccc2)c1C | x | 0.147 | 0.4 | x | -4.6 | -71.4
COc1ccc(-c2c(C(F)(F)F)oc3c(CN4CCN(C)CC4)c(O)ccc3c2=O)cc1 | 93.2 | x | 99.8* | 90.4 | -0.4 | -50.0
c1ccc(-c2csc(NC3=NCCCCC3)n2)cc1 | 89.2 | x | 5.2 | 81.0 | 0.0 | x
Cc1cccc(CC(Cc2nc3ccccc3[nH]2)c2nc3ccccc3[nH]2)c1 (stereo unspecified) | 60.3 | x | 92.5* | 58.0 | -0.4 | -30.0
O=C(c1ccc(CN2CCc3ccccc3C2)cc1)N1CCc2ccccc2C1 | 93.2 | -0.664 | 31.0 | 90.2 | -3.4 | x
NCC/C=C1/c2ccccc2CSc2ccccc21 | 18.5 | -5.18* | 53.6* | 27.9 | -5.7 | -42.9
O=C(COC(=O)c1ncc(Cl)c(Cl)c1Cl)NC(=O)NCc1ccccc1 | x | -0.696 | 8.4 | x | 10.6 | x
Cc1cc2cc(C(c3nnnn3C3CCCC3)N(Cc3cccnc3)Cc3ccco3)c(=O)[nH]c2cc1C (stereo unspecified) | 47.5 | -0.224 | 49.7 | 57.1 | 1.2 | 13.3
COc1cc(/C=C2/C(=O)NN(c3cccc(C)c3)C2=O)cc([N+](=O)[O-])c1O | x | 0.507 | -13.6 | x | 9.1 | x
Cc1ccc(NC(=O)CN(c2ccc(Cl)cc2)S(=O)(=O)c2cc([N+](=O)[O-])ccc2Cl)c(C)c1 | x | -1.74 | 98.3* | x | -0.5 | 38.9
C/C=C(/C)C(=O)OC1c2c(ccc3ccc(=O)oc23)OC(C)(C)C1OC(C)=O (stereo unspecified) | 62.8 | 0.532 | 67.4* | 63.8 | -6.0 | -10.5
COc1ccc(OC)c(C2CC(=O)N3CN(c4ccccc4)CSC3=C2C#N)c1 (stereo unspecified) | 94.4 | x | 3.2 | 85.5 | -3.7 | x
CCC(C)Sc1nc2ccccc2n1CC(=O)O (stereo unspecified) | 95.6 | 0.115 | -3.6 | 88.5 | -5.9 | x
COCCNC(=O)C/C(C)=N/NC(=O)C(=O)NC1CCCCC1 | x | -0.172 | -11.9 | x | 3.9 | 40.0

Screens: PubChem, several laboratories
